Shown are actives, neighbours in structure and some others; about 5% of the full set was active somewhere.
EBI2 antag: blocks human EBI2 receptor beta-arrestin signaling; P32249; EBI2 beta-arrestin recruitment, luminescence, 7a,25-OHC stimulated; inhibition, % at 5 µM; actives 0.81% (n = 360,000); AID 651636; in the data active means inhibition above about 38%;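 further: enzyme fragment complementation signal reports receptor beta-arrestin coupling in cells; 0% = agonist plus DMSO wells and 100% = wells without agonist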
SENP7 block: inhibitors of human SENP7 protease; recombinant SENP7, Z-RLRGG-aminoluciferin luminescence, 40 min; actives 1.5% (n = 330,000); Q9BQF6; AID 434973; inhibition, % at 5 µM;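 active means inhibition above about 50% at the single test dose, limit read from the data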;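 further: plate controls were DMSO with enzyme for no effect and no enzyme buffer wells for full effect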
Target sequence (Q9BQF6 706-1050 limits assumed): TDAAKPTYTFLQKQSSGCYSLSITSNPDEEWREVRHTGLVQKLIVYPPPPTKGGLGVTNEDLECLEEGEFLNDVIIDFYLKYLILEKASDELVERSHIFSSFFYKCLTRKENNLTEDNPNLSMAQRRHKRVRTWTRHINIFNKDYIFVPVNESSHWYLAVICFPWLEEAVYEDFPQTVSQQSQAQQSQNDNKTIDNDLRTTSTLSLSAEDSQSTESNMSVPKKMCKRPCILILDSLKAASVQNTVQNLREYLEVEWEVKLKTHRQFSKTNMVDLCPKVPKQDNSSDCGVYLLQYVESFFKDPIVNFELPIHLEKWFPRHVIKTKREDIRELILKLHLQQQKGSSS
AHR activator: human AHR activation. P35869. AHR-responsive luciferase reporter cells, luminescence. activation, % at 5 µM. actives 2.5% (n = 320,000); in the data active means activation above about 47%;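 further: 0% = vehicle wells and 100% = reference agonist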
SENP8 block-1: inhibitors of human SENP8 protease; inhibition, % at 20 µM; recombinant SENP8, Nedd8 substrate fluorescence; actives 0.64% (n = 360,000); Q96LD8; in the data active means inhibition mostly above about 40%, no sharp cut-off; inactive means mostly below about 27%
Target sequence (Q96LD8 whole entry, looked up): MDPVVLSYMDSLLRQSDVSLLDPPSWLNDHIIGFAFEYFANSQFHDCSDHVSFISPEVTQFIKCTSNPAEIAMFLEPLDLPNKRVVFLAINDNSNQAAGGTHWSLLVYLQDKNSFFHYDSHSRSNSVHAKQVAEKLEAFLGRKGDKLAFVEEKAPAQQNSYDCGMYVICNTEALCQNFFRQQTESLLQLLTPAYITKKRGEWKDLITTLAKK
SENP6 inh: blocks the human protease SENP6; inhibition, % at 10 µM; Recombinant SENP6 catalytic domain, aminoluciferin luminescence; actives 1.8% (n = 330,000); AID 2599; Q9GZR1;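 active means inhibition above about 50% at the single tested dose, limit read from the data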;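 further: plate controls were DMSO wells with enzyme for no effect and DMSO wells lacking enzyme for full effect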
SENP8 block-2: SENP8 protease inhibition. purified SENP8, Z-RLRGG-aminoluciferin cleavage, luminescence. inhibition, % at 10 µM. actives 1.2% (n = 330,000); in the data active means inhibition above about 50%
SENP8 conf: human SENP8 inhibition, confirmed; inhibition, % at 12.5 µM; actives 40% (n = 6,200); shares compounds with SENP7 block; Recombinant SENP8, Z-RLRGG-aminoluciferin luminescence, 60 min;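 active means mean inhibition across replicates above about 50%, limit read from the data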
SENP6 confirm: human SENP6 inhibition, confirmed; recombinant SENP6, Z-RLRGG-aminoluciferin luminescence; shares compounds with SENP7 block; inhibition, % at 12.5 µM; actives 58% (n = 6,200)
SENP7 confirm: confirmation of human SENP7 protease inhibitors. inhibition, % at 12.5 µM. shares compounds with SENP7 block. recombinant SENP7, Z-RLRGG-aminoluciferin luminescence, 40 min. actives 69% (n = 6,200)
Casp3 select: inhibits human caspase-3 in SENP selectivity test | shares compounds with SENP7 block | purified caspase-3, Z-DEVD-aminoluciferin luminescence, 60 min | inhibition, % at 12.5 µM | actives 60% (n = 6,200);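 active means mean inhibition above about 50%, limit read from the data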;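 further: plate controls were enzyme with DMSO for no effect and wells without caspase-3 for full effect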
Luc interf: counter-screen for SENP inhibitors: luminescence interference. actives 39% (n = 6,200). inhibition, % at 12.5 µM. Pre-incubated SENP8/Z-RLRGG-aminoluciferin, luciferase luminescence interference. AID 488919. shares compounds with SENP7 block;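 active means mean inhibition above about 50% when retested at one dose, limit read from the data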;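 further: plate controls were DMSO wells with completed reaction for no effect and substrate without enzyme for full effect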
Numbers without * were called inactive.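 How the source made its calls, unless noted: active means mean inhibition above about 50% in the one-dose retest (limit read from the data); inactive means the rest.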

How did CC(C)CC(=O)Nc1ncc([N+](=O)[O-])s1 do in these assays?
EBI2 antag: -8; SENP7 block: 4; AHR activator: 2; SENP8 block-1: 36; SENP6 inh: -4; SENP8 block-2: -7

How did COc1ccc(OC)c(CCNC(=O)c2ccc(CS(=O)Cc3ccc(Cl)cc3)o2)c1 (stereo unspecified) do in these assays?
EBI2 antag: 28; SENP7 block: -2; AHR activator: 15; SENP8 block-1: 10; SENP6 inh: 1; SENP8 block-2: 8

Results for CCCCn1c(N)c(N(CCOC)C(=O)c2cc(-c3ccccc3Cl)nc3ccccc23)c(=O)[nH]c1=O ?
EBI2 antag: 4; SENP7 block: -13; AHR activator: -1; SENP8 block-1: -103; SENP6 inh: -1; SENP8 block-2: -6

What do the screens show for `CCCN(Cc1cc(=O)[nH]c2ccccc12)C(=O)CC`?
EBI2 antag: -2; SENP7 block: 4; AHR activator: 4; SENP8 block-1: -29; SENP6 inh: 98*; SENP8 block-2: -7; SENP8 conf: 5; SENP6 confirm: 3; SENP7 confirm: -6; Casp3 select: -4; Luc interf: -10

Results for CCOC(=O)N1CCN(S(=O)(=O)c2c(C)cc(C)cc2C)CC1 ?
EBI2 antag: -5; SENP7 block: 0; AHR activator: 5; SENP8 block-1: 22; SENP6 inh: -3; SENP8 block-2: -6

What do the screens show for `O=C(O)c1cc(NN=C2c3ccccc3-c3ccccc32)ccc1Cl`?
EBI2 antag: -10; SENP7 block: 5; AHR activator: 5; SENP8 block-1: 24; SENP6 inh: 9; SENP8 block-2: 22

Results for Cc1ccc(SCc2nc3ccccc3[nH]2)cc1 ?
EBI2 antag: 8; SENP7 block: 49; AHR activator: 7; SENP8 block-1: -67; SENP6 inh: 57*; SENP8 block-2: 21; SENP8 conf: 51*; SENP6 confirm: 47; SENP7 confirm: 76*; Casp3 select: 64*; Luc interf: 56*

What do the screens show for `CC(C)(C)C(=O)O/N=C(\N)c1ccc(Br)cc1`?
EBI2 antag: -1; SENP7 block: -10; AHR activator: 0; SENP8 block-1: 7; SENP6 inh: -22; SENP8 block-2: -19

How did CC(=O)Nc1ccc(-c2nnn(CC(=O)c3ccc(F)cc3)n2)cc1Cl do in these assays?
EBI2 antag: 4; SENP7 block: -1; AHR activator: -2; SENP8 block-1: 17; SENP6 inh: 82*; SENP8 block-2: 1; SENP8 conf: 14; SENP6 confirm: 9; SENP7 confirm: 3; Casp3 select: -2; Luc interf: -1

What do the screens show for `COc1ccc(/C(N)=N/OC(=O)c2ccc3c(c2)OCO3)cc1OC`?
EBI2 antag: -5; SENP7 block: 84*; AHR activator: 1; SENP8 block-1: 1; SENP6 inh: 83*; SENP8 block-2: 75*; SENP8 conf: -23; SENP6 confirm: -12; SENP7 confirm: 19; Casp3 select: 24; Luc interf: 2

Results for CCNc1nc(-c2ccc(Cl)cc2)cs1 ?
EBI2 antag: 7; SENP7 block: 62*; AHR activator: -4; SENP8 block-1: 13; SENP6 inh: 85*; SENP8 block-2: 72*; SENP8 conf: -21; SENP6 confirm: 71*; SENP7 confirm: 94*; Casp3 select: 60*; Luc interf: 69*

What do the screens show for `CC(C)CN(c1ccccc1)S(=O)(=O)c1nnc(NC(=O)C(C)C)s1`?
EBI2 antag: -3; SENP7 block: -3; AHR activator: 1; SENP8 block-1: 10; SENP6 inh: -2; SENP8 block-2: 9

What do the screens show for `Cc1ccc(-c2nc3cc(N)ccc3o2)cc1`?
EBI2 antag: -11; SENP7 block: 90*; AHR activator: 73*; SENP8 block-1: -260; SENP6 inh: 88*; SENP8 block-2: 75*; SENP8 conf: 2; SENP6 confirm: 86*; SENP7 confirm: 97*; Casp3 select: 82*; Luc interf: 58*

What do the screens show for `Cc1ccccc1Nc1ncnc2c1cnn2-c1ccccc1`?
EBI2 antag: 10; SENP7 block: -22; AHR activator: -5; SENP8 block-1: 5; SENP6 inh: -6; SENP8 block-2: -4

How did CC(=O)Nc1ccc(/C=C/c2noc(-c3ccccc3O)n2)cc1 do in these assays?
EBI2 antag: 25; SENP7 block: 59*; AHR activator: 4; SENP8 block-1: -237; SENP6 inh: -36; SENP8 block-2: -7; SENP8 conf: 4; SENP6 confirm: 2; SENP7 confirm: 1; Casp3 select: 0; Luc interf: 2

What do the screens show for `CC(=O)c1cccc(NC(=O)CCC(=O)Oc2ccc(C)cc2)c1`?
EBI2 antag: 5; SENP7 block: -6; AHR activator: 3; SENP8 block-1: 18; SENP6 inh: 10; SENP8 block-2: -3

What do the screens show for `COc1ccc(C(=O)Nc2ccc(C(=O)N3CCCCC3C)cc2)c(OC)c1OC` (stereo unspecified)?
EBI2 antag: -2; SENP7 block: -4; AHR activator: 0; SENP8 block-1: 7; SENP6 inh: 3; SENP8 block-2: 3

What do the screens show for `COc1cccc(C(=O)O[C@H]2[C@H](C)NS(=O)(=O)[C@H]3C[C@@H]4C=C[C@]23O4)c1`?
EBI2 antag: -4; SENP7 block: -2; AHR activator: 0; SENP8 block-1: 8; SENP6 inh: 68*; SENP8 block-2: -9; SENP8 conf: 11; SENP6 confirm: 3; SENP7 confirm: -1; Casp3 select: -5; Luc interf: -5

What do the screens show for `CC(C)Oc1ccc(C(=O)Nc2nc3ccccc3[nH]2)cc1`?
EBI2 antag: 11; SENP7 block: 100*; AHR activator: -8; SENP8 block-1: 0; SENP6 inh: 97*; SENP8 block-2: 97*; SENP8 conf: 91*; SENP6 confirm: 99*; SENP7 confirm: 103*; Casp3 select: 98*; Luc interf: 68*

Results for COc1ccc(N2CCN(C(=O)COC(=O)c3ccc(-n4nc(C)cc4C)cc3)CC2)cc1 ?
EBI2 antag: 8; SENP7 block: 2; AHR activator: 2; SENP8 block-1: 10; SENP6 inh: -18; SENP8 block-2: -3
